# Measurements: PubChem BioAssay AID2240 (Broad Institute, 2010)
# Among all 37,000 compounds or so, about 100 (0.27%) were called active. No stated cut-off is given here; in the data, active means inhibition above about 85%; inconclusive means no clear call, values can overlap the other calls; inactive means below about 68%. Shown is part of a subset that was picked to be rich in actives.
# Assay: inhibitors of MITF, primary screen, MITF inhibitor project, cell-based, luminescence (AID 2240);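 further: human melanocyte line stably carrying TRPM1 promoter luciferase reporter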
# Details: TRPM1 promoter luciferase, 24 h, active compounds read high, concentration not given here
row,Structure (SMILES),inhibition
1,COc1cc(NC(=S)NCCN2CCOCC2)c(OC)cc1Cl,17.1% (inactive)
2,CNC[C@H]1Oc2ccc(NC(=O)CCC(F)(F)F)cc2C(=O)N([C@@H](C)CO)C[C@H]1C,-6.95% (inactive)
3,Cc1ccc(S(=O)(=O)Nc2ccc3c(c2)C(=O)N([C@H](C)CO)C[C@@H](C)[C@H](CN(C)Cc2ccccc2)O3)cc1,-3.79% (inactive)
4,C[C@@H]1CN([C@@H](C)CO)C(=O)c2cc(NC(=O)Nc3cccc4ccccc34)ccc2O[C@H]1CN(C)Cc1ccc(Cl)c(Cl)c1,18.2% (inactive)
5,C[C@@H]1CN([C@@H](C)CO)C(=O)c2cc(NC(=O)Nc3ccc(C(F)(F)F)cc3)ccc2O[C@@H]1CN(C)Cc1ccncc1,0.516% (inactive)
6,Cc1ccc(N(CC(=O)Nc2ccccc2Sc2ccccc2)S(C)(=O)=O)c(C)c1,-5.49% (inactive)
7,COC(=O)c1c(C)c(=O)[nH]c2ccccc12,11.2% (inactive)
8,Cc1ccc2oc3c(c(=O)c2c1)C(c1ccc([N+](=O)[O-])cc1)N(CCCN1CCOCC1)C3=O (stereo not given),-26.1% (inactive)
9,NC(=S)c1cnn2c(C(F)(F)F)cc(C(F)(F)F)nc12,6.61% (inactive)
10,CC(=O)Nc1ccc(NC(=O)CN(c2ccc(I)cc2)S(C)(=O)=O)cc1,-73.1% (inactive)
11,C[C@H]1CN([C@@H](C)CO)C(=O)Cc2cc(NC(=O)NC3CCCCC3)ccc2O[C@H]1CN(C)S(=O)(=O)c1cccs1,6.16% (inactive)
12,C/C=C(\C)C(=O)OC(/C=C/C(O)C(C)O)C1C=CC(=O)O1 (stereo not given),-20% (inactive)
13,C[C@H](CO)N1C[C@H](C)[C@H](CN(C)Cc2ccncc2)Oc2ccc(NS(=O)(=O)c3ccc(F)cc3)cc2CC1=O,-14.1% (inactive)
14,O=C1c2ccccc2S(=O)c2ccccc2S(=O)(=O)N1Cc1ccccc1 (stereo not given),46.6% (inactive)
15,C[C@@H]1CN([C@H](C)CO)C(=O)c2cc(NC(=O)NC3CCCCC3)ccc2O[C@@H]1CN(C)S(C)(=O)=O,1.34% (inactive)
16,C=CCn1c2ccccc2c2nnc(SCC(=O)N3c4ccccc4Sc4ccccc43)nc21,27.5% (inactive)
17,COc1cc(S(=O)(=O)NCCN2CCOCC2)ccc1Br,1.46% (inactive)
18,Cc1ccc(NC(=O)C(C)N(c2ccc(Cl)cc2)S(C)(=O)=O)c(C)c1 (stereo not given),-5.76% (inactive)
19,Cc1cc2oc(C(=O)Nc3sc4c(c3C(=O)NCc3ccco3)CCC4)c(C)c2cc1C,0.363% (inactive)
20,COc1ccc(S(=O)(=O)Nc2ccc3c(c2)CC(=O)N([C@@H](C)CO)C[C@@H](C)[C@@H](CN(C)C)O3)cc1,-7.94% (inactive)
21,C=C1C[C@@]23CC[C@@H]4[C@](C)(CO)CCC[C@@]4(C)[C@@H]2CC[C@@H]1C3,-32.7% (inactive)
22,CCCN(C)C[C@H]1OCCCC[C@@H](C)Oc2ccc(N(C)C)cc2C(=O)N([C@H](C)CO)C[C@@H]1C,43.3% (inactive)
23,C[C@H](CO)N1C[C@H](C)[C@@H](CN(C)S(=O)(=O)c2cn(C)cn2)Oc2c(NC(=O)C3CC3)cccc2C1=O,-3.68% (inactive)

row,Structure (SMILES),inhibition
1,Cn1c(SCc2nc3ccccc3c(=O)[nH]2)nnc1-c1cc2ccccc2o1,17.4% (inactive)
2,COc1ccc(C)cc1NC(=O)CSc1nc(SC)ns1,32.4% (inactive)
3,CCc1cc2c(=O)n(-c3ccccc3)c(SCC(=O)O)nc2s1,-1.73% (inactive)
4,C[C@@H]1CCCCO[C@@H](CN(C)C)[C@@H](C)CN([C@H](C)CO)C(=O)c2cc(N(C)C)ccc2O1,5.75% (inactive)
5,COc1ccc(NC(=O)N(C)C[C@H]2Oc3c(NC(=O)C4CC4)cccc3C(=O)N([C@@H](C)CO)C[C@@H]2C)cc1,0.647% (inactive)
6,Cc1cc(N(CC(=O)Nc2ccc(C(F)(F)F)cc2)S(C)(=O)=O)ccc1Br,-4.48% (inactive)
7,C[C@H]1CN([C@@H](C)CO)C(=O)c2cc(NC(=O)Cn3cnnn3)ccc2O[C@@H]1CN(C)C(=O)Nc1ccccc1,5.69% (inactive)
8,O=C(CN1C(=O)COc2ccc(Cl)cc21)Nc1ccc(N2CCOCC2)cc1,-7.45% (inactive)
9,Cc1noc(C)c1NC(=O)Nc1cccc2c1O[C@@H](CN(C)Cc1ccc(C(F)(F)F)cc1)[C@@H](C)CN([C@@H](C)CO)C2=O,1.59% (inactive)
10,C[C@H]1CN([C@@H](C)CO)C(=O)Cc2cc(NC(=O)Nc3ccccc3)ccc2O[C@H]1CN(C)S(=O)(=O)c1cn(C)cn1,-4.73% (inactive)
11,COc1ccc(NC(=O)CSC2CC(=O)N(c3ccc(F)cc3)C2=O)cc1 (stereo not given),-4.35% (inactive)
12,CC(=O)Nc1nc2ccccc2s1,-10.3% (inactive)
13,C/C=C(/C)C(=O)O[C@H]1CC(C)(C)C[C@H]2C3=CCC4[C@@]5(C)CC[C@H](O[C@@H]6O[C@H](C(=O)O)[C@@H](O[C@@H]7O[C@H](CO)[C@H](O)[C@H](O)[C@H]7O[C@@H]7O[C@H](CO)[C@@H](O)[C@H](O)[C@H]7O)[C@H](O)[C@H]6O[C@@H]6O[C@@H](C)[C@H](O)[C@@H](O)[C@H]6O)C(C)(C)C5CC[C@@]4(C)[C@]3(C)[C@@H](O)[C@@H](O)[C@@]12CO (stereo not given in full),93.6% (active)
14,COc1ccc(NC(=O)Nc2ccc3c(c2)CC(=O)N([C@@H](C)CO)C[C@@H](C)[C@@H](CN(C)Cc2ccc(C(F)(F)F)cc2)O3)cc1,40.7% (inactive)
15,CC(=O)c1c(C)nn(CC(O)COc2ccc3cc(Br)ccc3c2)c1C (stereo not given),50.6% (inactive)
16,CC(C)NC(=O)Nc1ccc2c(c1)C(=O)N([C@@H](C)CO)C[C@H](C)[C@H](CN(C)S(=O)(=O)c1cccs1)O2,-11.3% (inactive)
17,COC(=O)c1c(-c2cccnc2)csc1NC(=O)c1cc(-c2ccc(C)o2)nc2ccccc12,-34.4% (inactive)
18,O=C(Nn1cnc2ccccc2c1=O)c1ccccc1,-19.3% (inactive)
19,C[C@@H]1CN([C@H](C)CO)C(=O)Cc2cc(NC(=O)CCCN(C)C)ccc2O[C@H]1CN(C)S(=O)(=O)c1cccs1,-32% (inactive)
20,O=C(NCCN1CCCCC1)Nc1cccc2ccccc12,5.31% (inactive)
21,CC(C)(C)c1ccc(S(=O)(=O)NCC(=O)Nc2ccc(F)cc2)cc1,1.01% (inactive)
22,COc1ccc(NC(=O)Nc2cccc3c2O[C@@H](CN(C)S(=O)(=O)c2ccc(C)cc2)[C@H](C)CN([C@@H](C)CO)C3=O)cc1,-6.48% (inactive)
